Assay [1] in a line: small molecules captured by biotinylated probe aFSTL3 – biochemical, small-molecule microarray, fluorescence 635/667, stem cell growth factor project, primary screen (AID 1064).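 Note: measures binding of the biotinylated anti-FSTL3 antibody to printed compounds.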 The conditions noted are these: higher = more signal.
Assay [2] can be described thus: binders from COS7 lysate, DM2A8 probe, primary screen, torsin A project, cell lysate, small-molecule microarray, fluorescence 635/667 (AID 1065). The conditions noted are these: higher = more signal, COS7 lysate expressing mutant human TOR1A.
Assay [3] in a line: small molecules captured by biotinylated probe aFGF2 – biochemical, small-molecule microarray, fluorescence 635/667, stem cell growth factor project, primary screen (AID 1067).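 Note: measures binding of biotinylated aFGF2 protein to printed compounds on slides; z-score merges feature fluorescence and signal-to-noise across triplicate slides.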 To be noted: higher = more signal.
Assay [4] is described as follows: small molecules captured by biotinylated probe aFGF10 – biochemical, small-molecule microarray, fluorescence 635/667, stem cell growth factor project, primary screen (AID 1071).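 Note: score merges 667 nm spot intensity and signal to noise from triplicate slides.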 The conditions noted are these: higher = more signal.
Assay [5] deals with Neurogenic locus notch homolog protein 2 (Homo sapiens) (UniProt Q04721). Nature of the assay: small molecules binding Notch2 protein – biochemical, small-molecule microarray, 635 nm fluorescence, stem cell growth factors, primary screen (AID 1073). To be noted: higher = more signal.
Assay [6] concerns the target Pro-neuregulin-1, membrane-bound isoform (Homo sapiens) (UniProt Q02297). The experiment in a line: small molecules binding neuregulin-1 protein – biochemical, small-molecule microarray, fluorescence 635/667, psychiatric disease protein project, primary screen (AID 1075).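 Note: score combines 667 nm spot fluorescence with signal to noise.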 To be noted: NRG1 binding, 635 nm fluorescence, higher = more signal.
Assay [7] deals with Neuregulin-1 EGF-like domain. The experiment in a line: small molecules binding NRG1 EGF domain – biochemical, small-molecule microarray, 635 nm fluorescence, primary screen (AID 1081).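 Note: binding of the protein to compounds printed on small-molecule microarray slides.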 The conditions noted are these: higher = more signal.
The nature of assay [8]: FRG1 expression reporter modulators in myotubes – cell-based, C2C12 myotubes, firefly/Renilla luciferase, luminescence, FRG1 inhibition for FSHD, primary screen (AID 1084). The conditions noted are these: FRG1 promoter luciferase, higher = more signal, called active from +8 up or from −8 down.
Assay [9] in a line: small molecules captured by biotinylated probe aFST – biochemical, small-molecule microarray, fluorescence 635/667, stem cell growth factor project, primary screen (AID 1086).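 Note: score merges 667 nm fluorescence with signal-to-noise of each printed compound spot.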 The conditions noted are these: higher = more signal.
A short description of assay [10]: binders of probe aHhip on microarray, primary screen, stem cell growth factor project, biochemical, small-molecule microarray, fluorescence 635/667 (AID 1087).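 Note: score merges spot fluorescence at 667nm with spot signal to noise ratio.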 To be noted: higher = more signal.
Assay [11] has as its system PRMT1 (protein arginine N-methyltransferase 1). Nature of the assay: small molecules binding arginine methyltransferase PRMT1 – biochemical, small-molecule microarray, 635 nm fluorescence, primary screen (AID 1088).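 Note: binding of Prmt1 protein to compounds spotted on small-molecule microarray slides.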 The conditions noted are these: higher = more signal.
Assay [12] can be described thus: growth effects on S. cerevisiae YJM789 – YJM789 clinical isolate, OD600, 24 h, basal, primary screen (AID 1089).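 Note: growth of clinical yeast isolate S. cerevisiae YJM 789 seeded 1000 cells per well; test concentration not given here.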 To be noted: higher = more signal, called active from +8 up or from −8 down.
Assay [13] can be described thus: S. pombe growth modifiers, basal conditions – strain 972, OD600, 24 h, no modulator, primary screen (AID 1090).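 Note: basal condition with compound alone and no growth modifier present; test concentration not given here.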 The conditions noted are these: S. pombe 972 growth, higher = more signal, called active from +8 up or from −8 down.
Assay [14] can be described thus: budding yeast growth modifiers under rapamycin – strain BY4716, OD600, 96 h, primary screen (AID 1091). Note: test concentration not given here. The conditions noted are these: S. cerevisiae BY4716 + rapamycin, higher = more signal, called active from +8 up or from −8 down.
Assay [15] concerns the target Torsin-1A-interacting protein 2 (Homo sapiens) (UniProt Q8NFQ8). Nature of the assay: small molecules binding lysate-expressed LULL1 – cell lysate, human LULL1 lysate, 635/667 nm fluorescence, primary screen (AID 1092).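 Note: probe is lysate of COS7 cells overexpressing human LULL1; score merges per-feature 667 nm fluorescence with signal-to-noise.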 To be noted: small-molecule microarray, hLULL1 lysate binding, 635 nm fluorescence; higher = more signal.
Assay [16] is described as follows: optical density change of DRC41 E. coli – strain DRC41, OD650, 24 h, E. coli filamentation project, primary screen (AID 1093).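 Note: MC1000 strain lacking acrAB efflux and sulA so SOS filamentation is blocked; test concentration not given here.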 To be noted: E. coli DRC41 growth, higher = more signal, called active from +8 up or from −8 down.
A short description of assay [17]: probe aLefty2 binding to arrayed compounds – biochemical, biotinylated probe, 635/667 nm fluorescence, primary screen (AID 1094).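 Note: score merges spot fluorescence near 667 nm with spot signal-to-noise ratio.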 The conditions noted are these: small-molecule microarray, higher = more signal.
The subject of assay [18] is Noggin (protein binding on small-molecule microarray). Nature of the assay: small molecules binding Noggin protein – biochemical, 635/667 nm fluorescence, primary screen (AID 1095).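 Note: score merges 667 nm feature fluorescence with signal to noise over triplicate slides.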 The conditions noted are these: 635 nm fluorescence, higher = more signal.
The target of assay [19] is Neurogenic locus notch homolog protein 3 (Homo sapiens) (UniProt Q9UM47). The experiment in a line: small molecules binding NOTCH3 protein – biochemical, 635/667 nm fluorescence, primary screen (AID 1096). The conditions noted are these: small-molecule microarray, 635 nm fluorescence, higher = more signal.
Chain of Neurogenic locus notch homolog protein 3 (Homo sapiens) (Q9UM47 whole entry, looked up): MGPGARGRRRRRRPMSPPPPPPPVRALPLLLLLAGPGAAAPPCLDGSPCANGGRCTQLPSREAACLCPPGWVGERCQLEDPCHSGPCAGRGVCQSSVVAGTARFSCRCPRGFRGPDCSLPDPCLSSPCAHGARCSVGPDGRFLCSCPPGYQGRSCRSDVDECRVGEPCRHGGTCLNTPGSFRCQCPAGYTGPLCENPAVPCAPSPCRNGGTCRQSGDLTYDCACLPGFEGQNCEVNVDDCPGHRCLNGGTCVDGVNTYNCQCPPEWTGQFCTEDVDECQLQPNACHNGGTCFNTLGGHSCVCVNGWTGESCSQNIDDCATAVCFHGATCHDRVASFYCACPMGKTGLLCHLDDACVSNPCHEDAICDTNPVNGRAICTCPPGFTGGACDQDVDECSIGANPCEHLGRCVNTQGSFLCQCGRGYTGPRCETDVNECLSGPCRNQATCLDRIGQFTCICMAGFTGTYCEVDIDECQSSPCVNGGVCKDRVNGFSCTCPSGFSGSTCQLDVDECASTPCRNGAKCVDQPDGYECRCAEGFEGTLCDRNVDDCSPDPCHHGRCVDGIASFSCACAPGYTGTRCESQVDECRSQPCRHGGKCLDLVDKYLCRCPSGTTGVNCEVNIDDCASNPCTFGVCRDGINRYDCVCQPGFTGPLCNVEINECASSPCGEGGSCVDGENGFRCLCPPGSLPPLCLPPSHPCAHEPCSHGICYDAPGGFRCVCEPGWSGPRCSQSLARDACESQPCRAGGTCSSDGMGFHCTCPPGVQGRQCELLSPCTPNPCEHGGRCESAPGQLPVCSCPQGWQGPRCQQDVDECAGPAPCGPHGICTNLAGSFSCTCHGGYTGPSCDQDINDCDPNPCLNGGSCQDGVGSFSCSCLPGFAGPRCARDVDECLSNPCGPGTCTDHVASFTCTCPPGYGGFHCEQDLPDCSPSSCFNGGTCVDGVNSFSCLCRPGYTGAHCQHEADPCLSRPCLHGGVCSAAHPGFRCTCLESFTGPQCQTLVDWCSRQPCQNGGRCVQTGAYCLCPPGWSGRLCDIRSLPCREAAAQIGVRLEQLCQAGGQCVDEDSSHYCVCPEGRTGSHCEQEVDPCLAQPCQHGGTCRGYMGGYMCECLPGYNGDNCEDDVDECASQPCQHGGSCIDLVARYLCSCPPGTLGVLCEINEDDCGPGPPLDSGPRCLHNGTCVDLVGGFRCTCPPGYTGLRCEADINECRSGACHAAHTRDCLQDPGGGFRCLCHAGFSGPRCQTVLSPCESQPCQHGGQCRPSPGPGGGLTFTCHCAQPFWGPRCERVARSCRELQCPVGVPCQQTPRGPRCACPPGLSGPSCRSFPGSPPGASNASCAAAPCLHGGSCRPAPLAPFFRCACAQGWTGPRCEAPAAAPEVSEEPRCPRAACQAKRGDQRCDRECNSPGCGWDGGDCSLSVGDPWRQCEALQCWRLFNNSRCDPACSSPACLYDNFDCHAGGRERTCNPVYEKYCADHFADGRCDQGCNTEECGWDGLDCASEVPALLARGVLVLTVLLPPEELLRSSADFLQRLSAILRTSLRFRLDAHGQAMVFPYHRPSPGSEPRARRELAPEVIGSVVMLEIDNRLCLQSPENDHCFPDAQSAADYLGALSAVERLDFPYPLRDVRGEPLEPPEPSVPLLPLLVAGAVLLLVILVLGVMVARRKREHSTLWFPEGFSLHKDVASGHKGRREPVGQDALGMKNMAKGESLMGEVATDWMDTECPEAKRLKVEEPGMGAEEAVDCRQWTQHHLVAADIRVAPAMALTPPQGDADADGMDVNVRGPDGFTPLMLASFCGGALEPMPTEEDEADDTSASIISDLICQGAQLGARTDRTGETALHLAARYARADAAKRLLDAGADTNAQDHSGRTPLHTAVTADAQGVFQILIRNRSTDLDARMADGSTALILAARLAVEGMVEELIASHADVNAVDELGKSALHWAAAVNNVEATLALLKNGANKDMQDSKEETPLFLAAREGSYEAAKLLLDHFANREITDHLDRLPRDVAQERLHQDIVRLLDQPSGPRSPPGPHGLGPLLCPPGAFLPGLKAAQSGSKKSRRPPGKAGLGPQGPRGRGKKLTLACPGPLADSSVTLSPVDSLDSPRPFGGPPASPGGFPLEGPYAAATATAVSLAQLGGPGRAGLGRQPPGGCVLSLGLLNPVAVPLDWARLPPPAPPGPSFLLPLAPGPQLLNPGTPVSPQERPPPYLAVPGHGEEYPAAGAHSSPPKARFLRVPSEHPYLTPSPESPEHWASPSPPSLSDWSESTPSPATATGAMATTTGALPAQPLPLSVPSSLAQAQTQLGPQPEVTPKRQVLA
Assay [20] can be described thus: probe aEGFR binding to arrayed compounds – biochemical, biotinylated probe, 635/667 nm fluorescence, primary screen (AID 1097).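 Note: probe is a biotinylated anti-EGFR antibody binding compounds printed on slides; score combines fluorescence near 667 nm and signal to noise of each spot.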 The conditions noted are these: small-molecule microarray, higher = more signal.

Each structure is given as a SMILES string. Calls of active or inactive are those of the source.

Chain of Torsin-1A-interacting protein 2 (Homo sapiens) (Q8NFQ8 whole entry, looked up): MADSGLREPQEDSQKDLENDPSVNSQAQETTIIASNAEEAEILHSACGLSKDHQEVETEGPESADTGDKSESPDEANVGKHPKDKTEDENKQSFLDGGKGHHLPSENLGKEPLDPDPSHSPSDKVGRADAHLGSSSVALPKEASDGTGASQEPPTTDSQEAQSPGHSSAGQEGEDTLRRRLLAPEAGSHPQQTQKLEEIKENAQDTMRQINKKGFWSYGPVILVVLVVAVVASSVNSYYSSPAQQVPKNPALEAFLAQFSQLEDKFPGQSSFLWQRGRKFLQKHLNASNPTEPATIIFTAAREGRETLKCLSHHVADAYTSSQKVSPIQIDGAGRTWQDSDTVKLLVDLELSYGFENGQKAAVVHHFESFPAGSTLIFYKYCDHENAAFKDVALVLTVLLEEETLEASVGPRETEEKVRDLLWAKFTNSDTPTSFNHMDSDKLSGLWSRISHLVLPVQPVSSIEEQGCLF
Chain of Pro-neuregulin-1, membrane-bound isoform (Homo sapiens) (Q02297 whole entry, looked up, the tested form may be a part, canonical isoform): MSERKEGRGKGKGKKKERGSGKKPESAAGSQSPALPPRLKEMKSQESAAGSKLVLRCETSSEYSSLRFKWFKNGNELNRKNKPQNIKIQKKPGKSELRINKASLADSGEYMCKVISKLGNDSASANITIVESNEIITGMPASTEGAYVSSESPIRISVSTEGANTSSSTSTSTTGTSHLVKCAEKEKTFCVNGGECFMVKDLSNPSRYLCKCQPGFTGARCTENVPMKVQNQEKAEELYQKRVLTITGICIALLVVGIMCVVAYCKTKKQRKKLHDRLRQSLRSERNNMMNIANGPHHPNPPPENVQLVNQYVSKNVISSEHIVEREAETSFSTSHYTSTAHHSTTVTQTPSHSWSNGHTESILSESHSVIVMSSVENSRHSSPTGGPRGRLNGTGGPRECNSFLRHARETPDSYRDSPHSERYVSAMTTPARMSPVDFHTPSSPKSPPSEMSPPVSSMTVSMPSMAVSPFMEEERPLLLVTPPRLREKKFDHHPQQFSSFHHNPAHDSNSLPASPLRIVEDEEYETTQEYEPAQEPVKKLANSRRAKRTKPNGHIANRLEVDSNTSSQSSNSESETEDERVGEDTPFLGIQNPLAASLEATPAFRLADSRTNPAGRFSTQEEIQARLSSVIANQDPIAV

As for `COC(=O)[C@@]1(Cc2ccccc2)[C@H]2c3cc(C(=O)N4CCCC4)n(CCSCCO)c3C[C@H]2CN1C(=O)c1ccccc1`, the composite z-score came to 0.729 in assay [1]; 0.773 in [2]; 0.457 in assay [3]; 0.525 in [4]; 1.83 in assay [5]; 1.66 in assay [6]. For the same compound, the composite z-score in [7] stood at 1.37; in assay [9] it was 0.894; in assay [10], 0.189; in assay [11], 0.465; in [15] it was 3.67; in assay [17], 0.788. The composite z-score in [18] came out at 0.511; in assay [19], 0.899; in assay [20] it was 0.0971. In addition, the z-score in [8] was -0.906 (inactive); in [12], 0.118 (inactive); in assay [13], 0.307 (inactive); in assay [14], -0.0727 (inactive); in assay [16], -1 (inactive).

As to `CCN(CC)c1ccc(N2CC=CC34O[C@@H]5C=CCCOC(=O)C5[C@H]3C(=O)N(CCO)[C@@H]4C2=O)cc1` (stereo not given in full), the composite z-score in [1] was 0.171; in [2], -0.981; in assay [3], -0.18; in assay [4], -0.463; in assay [5], -0.894; in assay [6] it was -0.684. Moreover, the composite z-score is 1.52 in assay [7]; -0.209 in [9]; -0.137 in assay [10]; -1.15 in assay [11]; -0.66 in [15]; -0.235 in assay [17]. The values for the composite z-score in assay [18], in assay [19] and in assay [20] were -1.42, -0.477 and -0.201, respectively. Moreover, the z-score in assay [8] was -0.329 (inactive); in [12], -0.562 (inactive); in assay [13], -1.07 (inactive); in assay [14], -0.315 (inactive); in assay [16], 0.701 (inactive).

In the case of `C=CCN1C(=O)[C@]2(O[C@H](CCO)[C@@H]([Si](C)(C)c3ccc(OC)cc3)[C@@H]2C)c2cc(NC(=O)c3ccc(OC)cc3)ccc21`, the composite z-score in assay [1] is -0.429; in [2], 0.421; in assay [3] it was -0.105; in assay [4] it was 0.3; in assay [5] it was 0.384; in [6], 0.686. In addition, the composite z-score is 1.09 in assay [7]; 0.346 in assay [9]; -0.204 in assay [10]; 1.5 in assay [11]; 0.739 in assay [15]; -0.166 in assay [17]. Moreover, the composite z-score in assay [18] is 1.62; in [19], 0.924; in assay [20], -0.111. Besides, the z-score in [8] was -3.52 (inactive); in assay [12] it was 0.405 (inactive); in assay [13], -1.91 (inactive); in [14], 2.89 (inactive); in assay [16], 0.577 (inactive).

With `COc1cc(CO)cc(I)c1O[C@H]1C=C(C(=O)NCCO)C[C@@H](NCC2CCCCC2)[C@@H]1O`, the composite z-score is -0.149 in assay [1]; -0.422 in assay [2]; -0.0506 in [3]; 0.542 in [4]; 0.481 in assay [5]; 0.579 in assay [6]. For the same compound, the composite z-score in [7] is 0.652; in [9], 0.638; in [10], 0.0505; in [11], 0.332; in assay [15] it was 2.65; in [17], -0.0719. For the same compound, the composite z-score in [18] was 0.323; in assay [19] it was 0.793; in [20] it was -0.067. Further, the z-score in [8] was -1.14 (inactive); in assay [12] it was -1.94 (inactive); in [13], -0.883 (inactive); in assay [14] it was -0.999 (inactive); in [16], 1.69 (inactive).

Consider `C=CCC(OC(C)=O)[C@@H]1[C@@H](N(Cc2cc3ccccc3o2)C(=O)c2ccc(-c3ccccc3)cc2)c2cc(OCCCO)ccc2N1C(=O)Cc1ccc(OC)cc1` (stereo not given in full), for which the composite z-score in assay [1] was -0.0413; in assay [2], -0.183; in assay [3], -0.0002; in [4], 0.248; in assay [5], 0.0777; in assay [6], 0.0526. Further, the composite z-score was -0.353 in [7]; 0.331 in assay [9]; -0.189 in assay [10]; -0.826 in assay [11]; -0.299 in assay [15]; -0.0766 in assay [17]. The composite z-score in assay [18] was 0.18; in assay [19], -0.364; in assay [20], -0.0353. The z-score in assay [8] was -0.802 (inactive); in assay [12], 0.21 (inactive); in assay [13] it was 0.443 (inactive); in assay [14] it was 0.945 (inactive); in assay [16], -1.02 (inactive).
